Screening data from PubChem.
Most compounds without a hit are left out; they make up all but 2.8% or so of the library.
Pol beta inh = qHTS Assay for Inhibitors of DNA Polymerase Beta. P06746. Pol beta primer extension/strand displacement, fluorescence kinetic. Potency, µM (titrated, usually from 114 µM), for the others: top-dose activity change, negative = inhibition, most hits filed as inhibitors. actives 1.3% (n = 340,000); further: potency means the concentration at half of the fitted maximal effect; on the % scale 0 is the no-effect control and ±100 the full control effect
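Enzyme-only controls used 10 nM Pol beta; buffer lacking enzyme served as negative control. Compound preincubated 15 min, then 50 nM substrate added; 0 and 10 min reads at room temperature.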
Pol eta inh = qHTS for Inhibitors of Polymerase Eta. actives 1.2% (n = 390,000). Potency, µM (titrated, usually from 114 µM), for the others: top-dose activity change, negative = inhibition, usual class: inhibitors. DNA polymerase eta (Homo sapiens), Q9Y253. AID 588591, 2011. recombinant Pol eta, fluorescent DNA replication assay; further: potency means the concentration at half of the fitted maximal effect; on the % scale 0 is the no-effect control and ±100 the full control effect
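Fluorescent replication assay: 50 nM final substrate added after a 15 min room-temperature compound preincubation with 10 nM enzyme. Signal taken at 0 min and again at 10 min.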
POLI inh = qHTS for Inhibitors of Polymerase Iota; Pol iota fluorescent replication assay, 10 min; Potency, µM (series often up to 115 µM), inactives show at the top dose activity, negative = inhibition, usual class: inhibitors; actives 1% (n = 390,000); further: potency means the concentration at half of the fitted maximal effect
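Fluorescent replication assay read twice, at 0 min and 10 min after adding 50 nM (final) substrate. Enzyme (10 nM) and compounds were first incubated 15 min at room temperature; enzyme-free buffer wells were negative controls.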
Pol kappa inh = qHTS for Inhibitors of Polymerase Kappa. purified Pol kappa, fluorescent DNA synthesis assay, 10 min. AID 588579, 2011. DNA polymerase kappa (Homo sapiens), Q9UBT6. actives 0.53% (n = 400,000). Potency, µM (highest dose often 107 µM), without a hit: top-dose activity, negative = inhibition, usual class: inhibitors; further: potency means the concentration at half of the fitted maximal effect; on the % scale 0 is the no-effect control and ±100 the full control effect
Target sequence (Q9UBT6 whole entry, looked up): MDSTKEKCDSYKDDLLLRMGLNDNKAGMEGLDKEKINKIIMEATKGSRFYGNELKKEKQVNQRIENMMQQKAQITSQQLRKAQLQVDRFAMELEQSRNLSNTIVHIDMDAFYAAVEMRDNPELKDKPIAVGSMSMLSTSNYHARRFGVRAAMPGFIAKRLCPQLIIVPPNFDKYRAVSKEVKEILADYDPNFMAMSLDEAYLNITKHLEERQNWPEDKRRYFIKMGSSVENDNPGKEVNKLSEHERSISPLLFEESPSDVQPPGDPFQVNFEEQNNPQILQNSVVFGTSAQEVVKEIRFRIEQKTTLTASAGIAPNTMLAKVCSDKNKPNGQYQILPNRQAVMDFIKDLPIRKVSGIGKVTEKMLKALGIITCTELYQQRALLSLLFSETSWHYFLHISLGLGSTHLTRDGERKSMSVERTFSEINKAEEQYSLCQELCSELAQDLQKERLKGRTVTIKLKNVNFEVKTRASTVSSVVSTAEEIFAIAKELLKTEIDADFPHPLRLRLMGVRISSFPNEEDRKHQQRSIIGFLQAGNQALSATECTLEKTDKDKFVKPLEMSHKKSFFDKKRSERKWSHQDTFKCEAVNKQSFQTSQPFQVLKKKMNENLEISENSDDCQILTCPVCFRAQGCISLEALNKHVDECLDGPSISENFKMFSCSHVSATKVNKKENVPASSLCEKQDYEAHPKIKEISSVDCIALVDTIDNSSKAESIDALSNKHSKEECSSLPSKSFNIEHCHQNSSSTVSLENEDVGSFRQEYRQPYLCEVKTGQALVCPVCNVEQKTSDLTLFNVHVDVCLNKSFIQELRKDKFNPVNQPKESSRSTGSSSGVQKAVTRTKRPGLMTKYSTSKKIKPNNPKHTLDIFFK
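Pol kappa 10 nM + cpd, 15 min RT; start w/ substrate 50 nM final; fluorescence kinetic read, 0 and 10 min. Neg ctrl: buffer, no enzyme.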
PI4K2A inh = qHTS for small molecular inhibitors of PI4K2A; purified PI4K2A, ADP-Glo luminescence, 1 h; hits give low values; activity change, negative = inhibition, % at 76.9 µM; actives 0.13% (n = 420,000); AID 1346378, 2018; in the data active means activity change below about -50%; inconclusive means mostly about -30% to -49%;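 further: -100% = wells without enzyme as full effect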
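ADP-Glo luminescence measured ADP generated by PI4K2A enzyme (4 ug/mL before mixing) with 1.2 mM PI substrate (pre-mix) and 300 microM ATP (pre-mix). Tris pH7.5 buffer with MgCl2, Triton X-100; 1 h reaction at ambient temperature.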
PI5P4K alpha inh = qHTS for Inhibitors of phosphatidylinositol 5-phosphate 4-kinase (PI5P4K) | Phosphatidylinositol 5-phosphate 4-kinase type-2 alpha (Homo sapiens), P48426 | PI5P4Kalpha enzyme, ADP-Glo luminescence, 60 min; hits give low values | max response, % | actives 1.2% (n = 330,000); active means max response of -50% or lower; inconclusive means between -30% and -50%; inactive means -30% or higher; further: value at the top dose of about 77 µM; on the % scale 0 is the no-effect control and ±100 the full control effect
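Human PI5P4Kalpha with substrate in 0.038 M HEPES pH 7.4, 0.28 mM EGTA, 0.1% CHAPS, 5% DMSO; reaction started with 5 microM ATP (final), 60 min at room temperature. ADP formed read by ADP-Glo luminescence.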
Active calls of the source: *; [ ] = remark or other dose. Unless noted, the call rests on the fitted dose curve; in most records, active means well fitted inhibition curve with a large enough effect; inconclusive means small, poorly fitted or top-dose-only effect, or another doubt; inactive means no such curve, though single readings can be large or run the other way.

Screening CCCCn1nnnc1C(c1ccc(OC)cc1)N1CCN(C/C=C/c2ccccc2)CC1 (stereo not drawn) returned PI4K2A inh 4 and PI5P4K alpha inh 5.
For CCCCOC(=O)c1ccc(Nc2ncnc3[nH]ncc23)cc1 the results were Pol beta inh 23%, Pol eta inh -4%, POLI inh -8%, Pol kappa inh -9%[60.1 µM] and PI4K2A inh -8.
`O=C(CSc1nc2ccccc2c(=O)n1Cc1ccccc1)NCc1ccco1` gave Pol beta inh 7%, Pol eta inh -5%, POLI inh 1%, Pol kappa inh 0% and PI4K2A inh 7.
For CC(C)c1cnc2c(c1SCC(=O)NCc1ccccc1Cl)c(=O)n(C)c(=O)n2C the results were Pol beta inh 1%, Pol eta inh -16%, POLI inh -11%, Pol kappa inh 8%[60.1 µM] and PI4K2A inh 0.
O=[N+]([O-])c1ccc(-c2ccc(/C=N/c3c(-c4ccco4)nc4ccccn34)o2)c(Cl)c1 was read as Pol beta inh -12%.
Screening CNc1n[nH]c(=S)s1 returned Pol beta inh -1%, Pol eta inh -15%, POLI inh inconclusive, Pol kappa inh 1%, PI4K2A inh -1 and PI5P4K alpha inh -57*.
Screening COc1ccccc1-c1cncnc1NCc1cnc(C)cn1 returned Pol kappa inh 1%[60.1 µM].
Screening O=C(Nc1ccccc1)c1ccc(N2CCN(c3ccccn3)CC2)c(S(=O)(=O)N2CCOCC2)c1 returned Pol beta inh -20%, Pol eta inh -18%, POLI inh 89µM*, Pol kappa inh -12%, PI4K2A inh 1 and PI5P4K alpha inh 1.
For NC(=O)c1ccc([N+](=O)[O-])cc1SCc1ccccc1 the results were Pol beta inh 40µM*, Pol eta inh inconclusive, POLI inh inconclusive, Pol kappa inh inconclusive, PI4K2A inh -5 and PI5P4K alpha inh inconclusive.
Screening C/C(=N/NC(=O)Cc1cccs1)c1cccc([N+](=O)[O-])c1 returned PI4K2A inh 4.
For COCCNC(=O)C1(C)CCCN(C(=O)c2ccc(C#N)cc2)C1 (stereo not drawn) the results were PI4K2A inh 1 and PI5P4K alpha inh -7.
Screening COc1ccccc1/C=C(\C#N)c1nc(-c2cc3ccccc3oc2=O)cs1 returned Pol beta inh -21%, Pol eta inh -10%, POLI inh 17%, Pol kappa inh -4% and PI4K2A inh 3.
Screening CN(C)c1cccc(C(=O)N/N=C/c2ccccc2F)c1 returned Pol beta inh -11%, Pol eta inh -19%, POLI inh 21%, Pol kappa inh -5%, PI4K2A inh -1 and PI5P4K alpha inh 3.
Screening COc1ccccc1-c1nn2c(-c3ccco3)nnc2s1 returned Pol beta inh 14µM*, Pol eta inh -10%, POLI inh inconclusive, Pol kappa inh -15% and PI4K2A inh -5.
For CCOC(=O)C1=C(C)S/C(=C\N(C)C)C1=O the results were Pol beta inh inconclusive, Pol eta inh inconclusive, POLI inh 25µM*, Pol kappa inh inconclusive, PI4K2A inh -5 and PI5P4K alpha inh 7.
For Cc1ccc(C2=NN=C(NC(=O)CSc3nnc4c5ccccc5n(C)c4n3)SC2)cc1 the results were Pol beta inh 35µM*, Pol eta inh inconclusive, POLI inh -17%, Pol kappa inh -7%, PI4K2A inh -11 and PI5P4K alpha inh inconclusive.
Screening Clc1ccc(N=c2ssnc2Cl)nc1 returned Pol beta inh -1%, Pol eta inh 6%, POLI inh 17%, Pol kappa inh -9%, PI4K2A inh -17 and PI5P4K alpha inh -23.
`CN(C)C=Nc1c(Br)cc(Br)c2nonc12` gave Pol beta inh -10%, Pol eta inh inconclusive, POLI inh 46%, Pol kappa inh 0%, PI4K2A inh -56* and PI5P4K alpha inh -4.
Screening Cc1ccc(-c2nnn3c2nc(NCCc2ccc(Cl)cc2)c2ccccc23)cc1 returned Pol beta inh 4%, Pol eta inh -14%, POLI inh 39%, Pol kappa inh -6% and PI4K2A inh 3.
O=C(CC1(O)C(=O)N(CCc2ccccc2)c2ccc(Br)cc21)c1ccccc1 (stereo not drawn) was read as Pol beta inh 8%, Pol eta inh inconclusive, POLI inh 89µM*, Pol kappa inh -6% and PI4K2A inh -4.
`O=C(Cn1ncc2c3ccccc3n(Cc3ccc(F)cc3)c2c1=O)NC1CCCCCC1` gave Pol beta inh 41%, Pol eta inh -12%, POLI inh 5%, Pol kappa inh -9% and PI4K2A inh -1.
For Cc1cc2[nH]c(=O)c(=O)[nH]c2cc1S(=O)(=O)N1CCN(c2cccc(Cl)c2)CC1 the results were Pol beta inh 35µM*, Pol eta inh 0%, POLI inh inconclusive, Pol kappa inh -18%, PI4K2A inh 0 and PI5P4K alpha inh 2.
Screening CN(C)c1ccc(N=Nc2ccccc2C(=O)O)cc1 returned POLI inh -3% and Pol kappa inh -19%.
Screening COc1ccc(OC)c(NC(=O)c2nnn(CC(=O)Nc3ccc4c(c3)OCO4)c2N)c1 returned Pol beta inh inconclusive, Pol eta inh 16µM*, POLI inh 64%, Pol kappa inh -3%, PI4K2A inh -6 and PI5P4K alpha inh -2.
For C/C=C/C=C\C(=O)Nc1cccc(C2=NOC3(C2)C[C@H](C(N)=O)N(C(=O)CC#N)C3)c1 (stereo partly drawn) the results were Pol beta inh 50µM*, Pol eta inh 45µM*, POLI inh 14µM*, Pol kappa inh 79µM*, PI4K2A inh inconclusive and PI5P4K alpha inh -13.
For O=C(Nc1ccccc1Cl)c1cnccn1 the results were Pol beta inh -12%, Pol eta inh -4%, POLI inh -15%, Pol kappa inh -9% and PI4K2A inh 4.
Screening CS(=O)(=O)N[C@@H]1C[C@@H]2O[C@H](CO)CC[C@@H]2O[C@@H]1CCc1ccc(-c2ccccc2F)cc1 returned PI4K2A inh -2.
